Assay outcomes as filed in PubChem BioAssay.
RE007 growth inh: qHTS Assay for Inhibitors of the HIV-1 protein Vpr. S. pombe RE007 Vpr strain, BacTiter-Glo ATP luminescence, 24 h. AID 651644, 2012. 360,000 tested, 0.21% active. Potency, µM (highest dose often 92.2 µM), most hits filed as inhibitors; active = well fitted falling curve with a large enough effect; inconclusive = small, poorly fitted or top-dose-only effect; inactive = no such curve, though single readings can be large or run the other way; note: nearly all actives have a fitted effect of over 50% in size
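Fission yeast RE007 carrying one integrated HIV-1 vpr copy, seeded at OD 0.01 in PMG+AL medium with 23 nL pinned compound. Grown 24 h at 30 degrees; viability read by BacTiter-Glo luminescence after 5 min.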
AmpC detergent: qHTS Inhibitors of AmpC Beta-Lactamase (assay with detergent); P00811; AmpC hydrolysis of nitrocefin, absorbance 480 nm, 0.01% Triton; Potency, µM (series often up to 114 µM), actives largely listed as inhibitors; 370,000 tested, 0.041% active; note: nearly all actives have a fitted effect of over 25% in size
Target sequence (P00811 whole entry, looked up): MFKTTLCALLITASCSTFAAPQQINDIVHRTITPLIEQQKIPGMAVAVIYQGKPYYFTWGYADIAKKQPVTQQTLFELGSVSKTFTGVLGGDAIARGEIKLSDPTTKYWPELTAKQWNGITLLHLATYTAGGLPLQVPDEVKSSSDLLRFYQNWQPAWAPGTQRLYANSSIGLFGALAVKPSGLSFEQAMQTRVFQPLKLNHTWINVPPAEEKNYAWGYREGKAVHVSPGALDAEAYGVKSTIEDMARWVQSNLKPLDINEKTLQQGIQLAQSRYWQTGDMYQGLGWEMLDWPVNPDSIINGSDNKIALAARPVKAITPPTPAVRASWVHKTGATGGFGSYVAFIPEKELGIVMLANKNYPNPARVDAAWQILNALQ
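AmpC (5.3 nM in the dispensed reagent) in 20 mM phosphate pH 7.0 with 0.01% (detergent screen) or 0.0001% Triton X-100 was preincubated with compounds for 15 min at room temperature. Nitrocefin was then added from an 800 uM solution, and hydrolysis was followed at 480 nm.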
AMA1-RON2 inh: qHTS for Inhibitors of AMA1-RON; Towards Development of Antimalarial Drug Lead: Primary Screen; Plasmodium falciparum AMA1 (3D7) - RON2 peptide interaction; AlphaScreen AMA1-biotinylated RON2 peptide binding; Potency, µM (series often up to 58.2 µM), usual class: inhibitors; 360,000 tested, 0.2% active; note: nearly all actives have a fitted effect of over 45% in size
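AMA1 (3D7) with his tag at 25 nM final met compounds first, then biotinylated RON2 peptide at 25 nM; detection used donor plus acceptor beads, 10 µg/mL apiece, read by AlphaScreen after 30 min at room temperature.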
AmpC inh no detg: qHTS Inhibitors of AmpC Beta-Lactamase (assay without detergent); P00811; AID 485341, 2010; 330,000 tested, 0.52% active; Potency, µM (doses to about 57.1 µM), hits mostly inhibitors; AmpC nitrocefin hydrolysis, absorbance 480 nm, 0.0001% Triton; note: nearly all actives have a fitted effect of over 20% in size
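AmpC (5.3 nM in the dispensed reagent) in 20 mM phosphate pH 7.0 with 0.01% (detergent screen) or 0.0001% Triton X-100 was preincubated with compounds for 15 min at room temperature. Nitrocefin was then added from an 800 uM solution, and hydrolysis was followed at 480 nm.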
Sm TGR inh: qHTS Assay for the Inhibitors of Schistosoma Mansoni Peroxiredoxins; Schistosoma mansoni thioredoxin glutathione reductase (TGR), Q962Y6; purified TGR, DTNB reduction, TNB absorbance 405 nm; Potency, µM (highest dose often 114 µM), hits mostly inhibitors; 360,000 tested, 3% active; note: nearly all actives have a fitted effect of over 60% in size
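TGR 20 nM + NADPH 100 uM (dispensed conc.), cpd preinc 15 min RT; start with NADPH (500 uM addition) then DTNB (15 mM addition). Kinetic TNB absorbance, 405 nm filter. Four-parameter Hill fit across titration.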
A number is an active result; 0 = inactive; ? = inconclusive; - = not tested or not shown; ! = not confirmed by another sample; [ ] = remark or other dose. Rows were chosen to be rich in hits. Some 3.2% of all compounds tested hit in one or more screens of this group. Unless noted, calls come from the whole dose curve; as a rule, active = well fitted curve in the direction sought with a large enough effect; inconclusive = small, poorly fitted or top-dose-only effect, or another doubt; inactive = no such curve, though single readings can be large; an effect the other way counts as inactive or inconclusive.

SMILES | RE007 growth inh | AmpC detergent | AMA1-RON2 inh | AmpC inh no detg | Sm TGR inh
O=C1CC(C(=O)Nc2cc(Cl)ccc2Cl)n2ncnc2N1 (centres undefined) | 0 | 0 | 0 | 0 | 22µM
O=C1NN(c2ccccc2)C(=O)/C1=C\c1cccc(OC(=O)c2cccs2)c1 | 0 | ? | 0 | 0 | 35µM
Cc1ccc(N2CC(c3nnc(Cc4ccc(F)cc4Cl)o3)CC2=O)cc1 (centres undefined) | - | 0 | - | - | 0
CC(=O)OCC12CC(OC(=O)CC(C)C)C(C)=CC1OC1C(O)C(OC(C)=O)C2(C)C12CO2 (centres undefined) | 5.6µM | - | 0 | - | -
Cc1nc2ccn(Cc3ccco3)c(=O)c2cc1C(=O)N1CCN(c2ccc(F)cc2)CC1 | - | 0 | - | - | 0
c1ccc(-c2nnc(CN3CCCc4ccccc43)o2)cc1 | 0 | ? | 0 | 0 | 40µM
CCC(C(=O)Nc1ccccc1C(=O)OC)n1nc(C)c2c(C)n(-c3ccc(C)cc3)nc2c1=O (centres undefined) | - | ? | - | - | 0
COCC(=O)N1CCCC(C(=O)c2ccc(-c3ccccc3)cc2)C1 (centres undefined) | 0 | ? | 0 | 0 | 28µM
CN(CCCNC(=O)c1cc2c(Cl)nc3ccccc3c2s1)Cc1ccccc1 | 0 | 0 | ? | 0 | 20µM!
Cc1ccc(OC(=O)CN2C(=O)c3ccccc3C2=O)cc1C | 0 | 0 | 0 | 0 | 0
Cc1cc(C(=O)CSc2nnc(-c3ccco3)o2)c(C)n1Cc1ccco1 | 0 | ? | 0 | 0 | ?
N/C(=N\S(=O)(=O)c1ccccc1)c1ccc([N+](=O)[O-])cc1 | 0 | 0 | 0 | 0 | 13µM
N/C(=N/S(=O)(=O)c1ccccc1)c1cccc([N+](=O)[O-])c1 | 0 | 0 | 0 | 0 | ?
O=C1NC(c2cccc(Br)c2)=N/C1=C\c1ccco1 | 0 | 0 | 0 | ? | 79µM
O=C(Nc1cccc(-c2csc(Nc3cccc(C(F)(F)F)c3)n2)c1)c1ccccc1 | 0 | 0 | 0 | 2µM | 0
CCOC(=O)c1ccc(N2C(=O)CC(Sc3nc(C)cc(C)n3)C2=O)cc1 (centres undefined) | 0 | ? | 0 | 0 | 0
CC(=O)c1sc(NC(=O)CS(=O)(=O)c2ccc(F)cc2)nc1C | 0 | 0 | 0 | 0 | 0
CCOC(=O)C1=C(C)n2c(s/c(=C3\C(=O)Nc4ccccc43)c2=O)=NC1c1ccc(OC)cc1 (centres undefined) | 0 | 0 | 0[2.32 µM] | 0 | 25.1µM
CCCCC(=O)NNC(=O)c1c(O)c2ccccc2[nH]c1=O | 0 | 0 | 0 | 0 | 0
CCc1ccc(NC(=S)NCc2cccnc2)cc1 | 0 | 0 | 0 | 0 | ?
COc1cccc(C(=O)Nc2c(C(N)=O)oc3ccccc23)c1 | 0 | ? | 0 | 7.1µM | 0
CCCCN=C1NN=C(c2cc3ccccc3o2)CS1 | 0 | 0 | 0 | 14µM | 0
COc1cc(CN(C)CC2CCCN(CCc3cccc(C(F)(F)F)c3)C2)ccc1O (centres undefined) | 0 | 0 | 0 | 0 | 28µM
O=C(CSc1ccccc1)NCc1ccc2c(c1)CCN2C(=O)c1ccc(F)cc1 | - | 0 | - | - | 0
O=C(Nc1ccc(Oc2ccccc2)cc1)c1ccc(Cn2c(=O)[nH]c3ccsc3c2=O)cc1 | 0 | 0 | 0 | 15.8µM | 0
SMILES | RE007 growth inh | AmpC detergent | AMA1-RON2 inh | AmpC inh no detg | Sm TGR inh
Cc1ccc(NC(=O)CN(C)C(=O)c2cc(-c3ccco3)nc3ccccc23)cc1 | 0 | 0 | 0 | 0 | 6.3µM
CN(C)c1nc(F)c(F)c(S(=O)(=O)c2ccccc2)c1F | 0 | 0 | 0 | 0 | 40µM
CCOC(=O)C/C(C)=N/NC(=O)CN(c1ccc(Br)cc1)S(=O)(=O)c1ccccc1 | 0 | 0 | 0 | 22µM | 0
COc1cc(OC)c(NC(=O)Cn2c(SCc3ccccc3F)nc3cccnc32)cc1Cl | - | 0 | - | - | 0
Cc1ccc(S(=O)(=O)NNC(=S)NC(=O)c2ccc([N+](=O)[O-])cc2)cc1 | 0 | 0 | 0 | 0 | 7.9µM
CN(C)S(=O)(=O)c1cccc2c1C(=O)c1ccccc1C2=O | 0 | 0 | 0 | 0 | 25.1µM
COc1cc(C(=O)NCC(=O)OCc2ccccc2Cl)cc(OC)c1OC | 0 | 0 | 0 | 0[2.29 µM] | 0
COc1ccc(CN(C)CC2CCCN(CCc3ccc(F)cc3)C2)cc1OC (centres undefined) | 0 | 0 | 0 | 0 | 0
O=C(Nc1nc2c(s1)CCCC2=O)c1cnccn1 | 0 | 0 | 0 | 0 | 0
N=C(N)SCc1ccc(O)c([N+](=O)[O-])c1 | 0 | 0 | 0 | 0 | 44.7µM
COCCCNC(=O)c1c(NC(=O)c2ccccc2Cl)n(Cc2ccccc2)c2nc3ccccc3nc12 | 0 | 0 | 0 | 0 | 0
COC(=O)c1c(C)oc(C)c1S(=O)(=O)N1CCCC1 | 0 | 0 | 0 | 0 | 50µM
COCCCn1c(N)c(C(=O)NCc2ccco2)c2nc3ccccc3nc21 | 0 | 0 | 0 | 0 | 7.1µM
O=C(c1ccccc1)C(CCC(CN1CCOCC1)C(=O)c1ccccc1)CN1CCOCC1 (centres undefined) | 0 | 0 | 0 | 0 | 8.91µM
COc1ccccc1NC(=S)NC(=O)CC(C)C | 0 | 0 | 0 | 0 | 28µM
CCOC(=O)C#CC(CCc1ccccc1)OS(N)(=O)=O (centres undefined) | 0 | 0 | 0 | 0 | 11µM
COc1ccc(OC)c(S(=O)(=O)NCCc2sc(C)nc2C)c1 | - | 0 | - | - | 0
O=[N+]([O-])c1ccc(N2CCOCC2)c2c1no[n+]2[O-] | 44.7µM | - | ? | - | -
CCOC(=O)c1c(NC(=O)CSc2cn(CCNC(=O)c3ccccc3F)c3ccccc23)sc2c1CCCC2 | - | 0 | - | - | 0
N#Cc1nc(-c2ccc(COc3ccc(Cl)cc3)o2)oc1N1CCC(C(N)=O)CC1 | - | 0 | - | - | 0
COc1ccc(CCNC(=O)C2CCC(CNS(=O)(=O)c3ccc(C)cc3)CC2)cc1OC (centres undefined) | - | 0 | - | - | 0
CCCCn1c(N)c(N(CCOC)C(=O)c2cc(-c3ccccc3)nc3ccccc23)c(=O)[nH]c1=O | 0 | 0 | 0 | 0 | 0
CC(C)(C)OC(=O)N1CCC(c2c(C(=O)NC3CCN(Cc4ccccc4)CC3)cnn2-c2ccc(F)cc2F)CC1 | - | 0 | - | - | 0
COc1ccccc1NC(=O)c1ncn(-c2ccccc2)n1 | - | 0 | - | - | 0
O=S(=O)(c1cccc(C(F)(F)F)c1)N1CCC(Oc2ccc(-n3cnnn3)cc2)CC1 | - | 0 | - | - | 0
SMILES | RE007 growth inh | AmpC detergent | AMA1-RON2 inh | AmpC inh no detg | Sm TGR inh
Oc1c(CN2CCOCC2)cc(COCc2ccccc2)c2cccnc12 | 0 | 0 | ? | 0 | 45µM
Cc1cc(/C=N/NC(=O)C(O)(c2ccccc2)c2ccccc2)c(C)n1-c1ccc(C(=O)O)cc1 | 0 | 0 | 0 | 0 | 0
Cc1nn(-c2ccc(N3CCCC3)nn2)c(C)c1CCC(=O)NCc1ccccc1F | - | 0 | - | - | ?
Cc1c(Cl)cccc1NC(=O)Nc1nnc(N(C)C2CCCCC2)s1 | - | 0 | - | - | 0
Cc1ccc(S(=O)(=O)Nc2c(Cl)c(Cl)c(O)c3ccccc23)cc1 | - | 0 | - | 0 | 0.32µM
CCOC(=O)[C@]12CCCC=C1N(Cc1ccccc1)C(=O)[C@H](CC(=O)N1CCOCC1)C2 | 0 | - | 0 | - | -
